The list is not random: actives were taken first. Their share in the collection is about 12%.
BAZ2B block: qHTS Assay for Inhibitors of BAZ2B; Potency, µM (series often up to 114 µM), usual class: inhibitors; Bromodomain adjacent to zinc finger domain protein 2B (Homo sapiens), Q9UIF8; hit rate 4.4% among 360,000; AlphaScreen BAZ2B-H3K14Ac peptide displacement; further: nearly all actives have a fitted effect of over 60% in size
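BAZ2B 50 nM plus b-H3(5-23)K14Ac 50 nM, PBS pH 7.4/0.01% Tween-20, 30 min RT; compound added (max 110 uM), 30 min RT; streptavidin donor/Ni-chelate acceptor beads 10 ug/mL final, 20 min dark; AlphaScreen read.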
Sfp PPTase inh: qHTS Assay for Inhibitors of Bacillus subtilis Sfp phosphopantetheinyl transferase (PPTase). Biochemical Sfp PPTase activity, qHTS. 4'-phosphopantetheinyl transferase ffp (Bacillus subtilis), Q9F4F7. hit rate 3.5% among 310,000. Potency, µM, hits mostly inhibitors;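 further: the enzyme is Sfp with the accession as filed and its product quenches rhodamine fluorescence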
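Reaction rates are the 30-min fluorescence difference (ex 525, em 598 nm) in wells containing 15 nM Sfp, 5 uM rhodamine-CoA and 12.5 uM BHQ-2-YbbR at pH 7.6 with 10 mM MgCl2.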
G9a inh: qHTS Assay for Inhibitors of Histone Lysine Methyltransferase G9a; Histone-lysine N-methyltransferase EHMT2 (Homo sapiens), Q96KQ7; G9a H3K9 monomethylation, AlphaScreen, 2 h; Potency, µM (series often up to 102 µM), most hits filed as inhibitors; hit rate 8.8% among 350,000; further: nearly all actives have a fitted effect of over 75% in size
Target sequence (Q96KQ7 913-1193 limits assumed): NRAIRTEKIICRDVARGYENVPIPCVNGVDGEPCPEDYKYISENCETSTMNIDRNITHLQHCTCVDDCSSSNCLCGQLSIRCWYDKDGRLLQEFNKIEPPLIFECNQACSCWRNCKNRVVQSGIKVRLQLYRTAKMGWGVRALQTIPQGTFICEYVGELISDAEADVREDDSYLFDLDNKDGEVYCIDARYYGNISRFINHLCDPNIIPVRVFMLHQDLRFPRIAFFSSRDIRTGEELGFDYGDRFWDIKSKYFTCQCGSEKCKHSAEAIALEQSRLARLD
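G9a (20 nM) preincubated 15 min RT with compounds, then 500 nM biotinylated H3K9 peptide and 20 uM SAM added; 2 h RT reaction. Monomethyl-H3K9 product detected by AlphaScreen with anti-H3K9me1 antibody, streptavidin donor and anti-rabbit IgG acceptor beads.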
PLK1 PBD inh: qHTS for Inhibitors of PLK1-PDB (polo-like kinase 1 - polo-box domain): Primary Screen | Serine/threonine-protein kinase PLK1 (Homo sapiens), P53350 | Plk1 PBD binding of FITC phosphopeptide, fluorescence polarization | Potency, µM, actives largely listed as inhibitors | hit rate 2.8% among 360,000 | AID 720504, 2013; further: series mostly up to about 57 µM; nearly all actives have a fitted effect of over 65% in size
HP1b chromo inh: HTS for Inhibitors of HP1-beta Chromodomain Interactions with Methylated Histone Tails; Chromobox protein homolog 1 (Homo sapiens), P83916; AlphaScreen HP1-beta / biotin-H3K9me3 peptide binding; Potency, µM (highest dose often 114 µM), most hits filed as inhibitors; hit rate 0.56% among 390,000; AID 540317, 2011; further: nearly all actives have a fitted effect of over 70% in size
Target sequence (P83916 whole entry, looked up): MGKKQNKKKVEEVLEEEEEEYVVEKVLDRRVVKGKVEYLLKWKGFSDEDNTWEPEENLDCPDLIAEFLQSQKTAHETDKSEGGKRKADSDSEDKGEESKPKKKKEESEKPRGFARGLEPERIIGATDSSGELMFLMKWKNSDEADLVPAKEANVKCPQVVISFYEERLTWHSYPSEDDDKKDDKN
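HP1-beta protein (50 nM final) preincubated 30 min at room temperature with biotinylated H3(1-18)K9me3 peptide (50 nM) in PBS pH 7.4, 0.01% Tween-20, then compound added for 30 min. AlphaScreen streptavidin donor/nickel chelate acceptor beads (10 ug/mL final), 30 min dark, luminescence read.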
JMJD2A Tudor inh: qHTS Assay for Inhibitors of JMJD2A-Tudor Domain; AlphaScreen JMJD2A-Tudor / H3K4me3 peptide binding; hit rate 4.4% among 390,000; Lysine-specific demethylase 4A (Homo sapiens), O75164; AID 504339, 2011; Potency, µM (top dose mostly 114 µM), hits mostly inhibitors; further: nearly all actives have a fitted effect of over 50% in size
Hits are given with their value; i = inactive; ? = inconclusive; nt = no result shown; [ ] = dose if it differs, or a comment. The call rests on the fitted dose curve; in most records, active means well fitted curve in the direction sought with a large enough effect; inconclusive means small, poorly fitted or top-dose-only effect, or another doubt; inactive means no such curve, though single readings can be large; an effect the other way counts as inactive or inconclusive.

SMILES	BAZ2B block	Sfp PPTase inh	G9a inh	PLK1 PBD inh	HP1b chromo inh	JMJD2A Tudor inh
CC1C/C(=N\NC(=O)c2ccc([N+](=O)[O-])cc2)CC(C)(C)C1 (stereo not given)	i	79µM	i[12.7 µM]	i	i	i
CC1(C)CC(=O)C2=C(C1)N1C(=C(C#N)C2c2ccccc2Cl)N=C(N)c2ccccc21 (stereo not given)	?	i	i	i	i	?
COc1ccc2sc(NC(=O)c3ccco3)nc2c1	?	i	7.1µM	i	i	?
Cc1cc(C)n(-c2ccc(NC(=O)C3CCCCN3C(=O)c3occc3C)cc2)n1 (stereo not given)	i	i	i	i	i	i
COc1ccccc1CNC(=O)c1oc2ccc(S(=O)(=O)N3CCCCC3)cc2c1C	i	nt	i	nt	i	i
O=c1c2cc3c(cc2nc2sc(Nc4cccc([N+](=O)[O-])c4)nn12)OCO3	?	nt	1.41µM	nt	i	i
COC(=O)c1ccc(CN2CCN(Cc3ccc(C(=O)OC)o3)CC2)o1	nt	i	11.2µM	i	i	i
COc1ccc(-c2noc(CCC(=O)N3CCN(c4cccc(Cl)c4)CC3)n2)cc1	nt	nt	nt	i	i	i
CCN1CCN(c2ccc(S(=O)(=O)N3CCCCC3)cc2NC(=O)c2ccc([N+](=O)[O-])o2)CC1	i	nt	35µM	i	?	?
Cc1c(N=NC2=C(O)CC(C)(C)CC2=O)cc2c(c1[N+](=O)[O-])C(C)(C)CC2(C)C	?	i	?	i	?	22µM
COc1ccc(NC(=O)CSc2nnnn2C2CC3C=CC2C3)cc1 (stereo not given)	i	i	?	i	i	i
CCC(=O)NC(c1cc(Cl)c2ccccc2c1O)C1CC1 (stereo not given)	i	nt	i[0.501 µM]	nt	i	i
COc1cc(Cn2c3ccc(NC(=O)NCCc4ccccc4)cc3c(=O)n2C)ccc1F	nt	nt	nt	i	nt	nt
COc1ccc2[nH]cc(CCNc3cc(-c4ccccc4C(F)(F)F)ncn3)c2c1	nt	79.4µM	nt	nt	nt	nt
Clc1ccc(OCCSc2ncccn2)c(Br)c1	i	i	i	i	i	i
c1ccc(-n2c(-c3ccco3)nnc2-c2ccco2)cc1	i	i	i[12.7 µM]	i	i	i
COC(=O)c1ccc(NS(=O)(=O)c2ccc3[nH]c4c(c3c2)CCCCC4)cc1	i	nt	?	nt	i	?
Cc1ccc(-c2c3c(nc4sc(C(N)=O)c(N)c24)CCCC3)o1	?	32µM	45µM	?	i	i
Cc1ccsc1/C=N/n1c(C2CCCCC2)n[nH]c1=S	i	i	1.41µM	?	i	?
O=C1N=C(N2CCN(c3ccccc3)CC2)S/C1=C/c1ccco1	45µM	i	50µM	i	i	?
O=C(O)c1cccc(CSc2nc(-c3ccccc3)cc(C(F)(F)F)n2)c1	i	i	i	?	i	i
Cc1sc(NC(=S)NC(=O)c2ccccc2)c(C#N)c1C	nt	nt	nt	11.9µM	i	i
CCOC(=O)c1c(N)sc2c1C1CCN2CC1	i	i	79µM	i	i	i
O=C(CSc1ccc(-c2ccccn2)nn1)c1ccc([N+](=O)[O-])cc1	8.9µM	32µM	40µM	i	i	?
CCOc1ccccc1NC(=O)C(=O)Nc1ccc2nc3n(c(=O)c2c1)CCCCC3	i	nt	i	nt	i	i
SMILES	BAZ2B block	Sfp PPTase inh	G9a inh	PLK1 PBD inh	HP1b chromo inh	JMJD2A Tudor inh
CCC(CC)C(=O)OCc1cc(=O)n2nc(C3CC3)sc2n1	i	nt	i	nt	i	i
CCN(CC)c1ccc(/C=N/N2CCN(Cc3ccccc3)CC2)c(O)c1	13µM	i	?	i	i	14µM
COc1ccc(N2CCN(S(=O)(=O)c3ccc4c(c3)CCCC4)CC2)c([N+](=O)[O-])c1	?	i	17.8µM	i	?	?
COCCCNC(=O)/C=C/c1ccc(Cl)cc1Cl	i	i	i[0.501 µM]	i	i	i
CC1CN(CCCCOc2ccc(F)cc2)CC(C)O1 (stereo not given)	50µM	i	10µM	i	50µM	?
Cc1ccc(-c2nc3nc(C)cc(C)n3c2Nc2ccc3c(c2)OCCO3)cc1	?	nt	?	nt	i	?
COCCn1cc(-c2csc(N)n2)c2ccccc21	?	i	nt	30µM	i	?
CCOc1ccc2nc(Cl)sc2c1	i	i	35.5µM	i	i	i
Cc1cc(=O)[nH]c(N/N=C/c2ccccc2C(F)(F)F)n1	i	i	?	i	i	i
COc1ccc(-c2csc(-c3ccc(O)cc3)n2)cc1	i	i	i	21.2µM	i	i[11.4 µM]
O=C(Cc1ccc(-c2ccccc2)cc1)N1CCOCC1	i	i	i[12.7 µM]	i	i	i
CCOC(=O)c1sc2nc(SCC(=O)N(CC)CC)n(CCCN3CCCC3=O)c(=O)c2c1C	79µM	?	i	i	i	i
CCC(COC(=O)c1ccccc1)Oc1cc(NCc2ccccc2)c2ncn(C(C)C)c2c1 (stereo not given)	nt	nt	nt	i	i	45µM
Cc1sc2nc(CN3CCOCC3)nc(N3CCOCC3)c2c1C	50µM	?	3.5µM	i	?	?
